Screening results as filed in PubChem BioAssay.
Sampled rows, rich in hits. Any-hit rate of the full collection: about 11%.
NIH3T3 tox: kills NIH 3T3 cells; AID 1345082; Potency, µM (titrated, usually from 96.7 µM), actives largely listed as inhibitors; 94,000 tested, 4.3% active; NIH 3T3 viability, CellTiter-Glo ATP luminescence, 48-72 h; also: nearly all actives have a fitted effect of over 55% in size
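NIH 3T3 cells at 400 cells/well received 23 nL of compound by pintool and were incubated 48 or 72 h at 37 °C. Viability was read as ATP-coupled CellTiter-Glo luminescence.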
HEK293 tox: kills HEK 293 cells. HEK 293 viability, ATP luminescence (CellTiter-Glo), 48-72 h. Potency, µM (series often up to 115 µM), hits mostly inhibitors. 94,000 tested, 6.6% active. AID 1345083; also: nearly all actives have a fitted effect of over 60% in size
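Luminescence from cellular ATP, measured with CellTiter-Glo, indicates HEK 293 viability. Cells plated at 250 cells/well are treated with compound for 48 or 72 hr at 37 degree Celsius before reagent addition.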
FLuc inh: Photinus pyralis luciferase inhibition. P08659. purified P. pyralis luciferase, luminescence, biochemical. Potency, µM (titrated, usually from 115 µM), usual class: inhibitors. 76,000 tested, 2.5% active; also: nearly all actives have a fitted effect of over 65% in size
Target sequence (P08659 whole entry, looked up): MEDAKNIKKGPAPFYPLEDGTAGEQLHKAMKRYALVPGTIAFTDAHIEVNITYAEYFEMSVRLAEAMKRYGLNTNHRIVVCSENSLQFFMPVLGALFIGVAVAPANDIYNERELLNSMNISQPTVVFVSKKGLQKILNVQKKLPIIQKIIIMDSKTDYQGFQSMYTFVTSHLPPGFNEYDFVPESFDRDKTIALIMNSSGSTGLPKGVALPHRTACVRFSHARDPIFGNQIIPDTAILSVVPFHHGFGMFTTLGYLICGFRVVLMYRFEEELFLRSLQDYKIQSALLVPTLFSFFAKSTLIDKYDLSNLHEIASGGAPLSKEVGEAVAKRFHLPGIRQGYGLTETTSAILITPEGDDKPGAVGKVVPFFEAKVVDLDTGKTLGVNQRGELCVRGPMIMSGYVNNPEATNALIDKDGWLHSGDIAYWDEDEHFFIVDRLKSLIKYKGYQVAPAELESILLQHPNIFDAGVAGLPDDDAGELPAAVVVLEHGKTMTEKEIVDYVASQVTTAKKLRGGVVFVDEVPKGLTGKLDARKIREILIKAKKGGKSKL
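Luminescence read by CCD imaging after purified firefly luciferase (10nM final) was added to substrate buffer holding 10uM D-luciferin and 10uM ATP, pH 7.5, pre-dosed with compound.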
hNpr1 antagonist: blocks ANP-stimulated signaling of human Npr1 receptor. Potency, µM (series often up to 46.3 µM), most hits filed as inhibitors. HEK293 hNpr1 GloSensor cGMP, ANP-stimulated luminescence. 76,000 tested, 1.6% active; calls by dose curve; also: nearly all actives have a fitted effect of over 60% in size
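Compound pre-incubated 30 min at room temperature on GloSensor-loaded HEK293 cells stably carrying hNpr1 and the pGS-40F cGMP biosensor. Stimulation uses hNppA at 0.1 nM final; luminescence is taken at baseline and 20 min post-agonist.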
Hits are given with their value; n = inactive; u = inconclusive; x = no result shown. Unless noted, calls follow the shape of the dose curve; as a rule, active = well fitted curve in the direction sought with a large enough effect; inconclusive = small, poorly fitted or top-dose-only effect, or another doubt; inactive = no such curve, though single readings can be large; an effect the other way counts as inactive or inconclusive.

SMILES	NIH3T3 tox	HEK293 tox	FLuc inh	hNpr1 antagonist
CCN(C)C(=O)CCc1c(C)nn(-c2ccccc2)c1Oc1ccccc1F	u	40µM	n	n
C#CCNC(=O)C1CCCN1c1nccc(Nc2ccccc2F)n1 (centres undefined)	u	n	x	x
COc1ccc(CCC(=O)N2Cc3c(C(=O)N4CCCC4)nn(C)c3C2)cc1	n	n	x	x
C=CCOc1c(OC)ccc2c1CN(Cc1ccccc1)C(=O)CCN2CC(O)Cc1ccccc1 (centres undefined)	u	50µM	x	x
O=C(c1ccc(F)cc1)N1CCCC(c2nn(-c3ccccn3)c(=O)[nH]2)C1 (centres undefined)	n	n	x	x
CCn1ccc2oc(C)c(C(=O)N3CCN(c4cccc(C)c4C)CC3)c2c1=O	u	50.1µM	n	n
NC(=O)C(=O)N1CCN2C(=O)c3cc(-c4ccc(Cl)cc4)ccc3NC(=O)[C@@H]2C1	u	u	n	n
COc1cccc(-n2cc(CN(C)Cc3cn(-c4ccccc4)nn3)cn2)c1	u	31.6µM	n	n
N#Cc1cccc(CN2CCOC[C@H]2c2ncc(-c3ccc(F)cc3)[nH]2)c1	u	63µM	n	n
Cc1ccc(-c2cccc(C=O)c2)cc1Cl	u	n	x	x
O=C(NCc1cccs1)c1csc(N2CCN(c3ccc(F)cc3)CC2)n1	u	32µM	n	u
O=C(c1cc(F)ccc1Cl)N1CCC(n2cc(-c3nc(-c4ccccc4)no3)nn2)C1 (centres undefined)	u	u	u	12.6µM
Cc1oc2ccn(Cc3ccccc3F)c(=O)c2c1C(=O)NCc1cccc(Cl)c1	u	u	n	n
COC1CN(c2cccc(F)c2)C12CCN(C(=O)NCCc1ccccc1)CC2 (centres undefined)	u	50.1µM	n	n
COc1ccc(C(CC(=O)NCCc2ccccc2)c2c[nH]c3ccccc23)cc1OC (centres undefined)	u	u	n	n
COc1cccc(N2CCN(C(=O)C3CCCN(c4cnc5nccnc5c4)C3)CC2)c1 (centres undefined)	u	40µM	n	u
O[C@H]1[C@H](NCC2CCCCC2)[C@H]2CO[C@H](O2)[C@@H]1N1CCC(Cc2ccccc2)CC1	31.6µM	39.8µM	n	n
COc1ccc(-n2nc(C)c([C@@H]3C=C[C@@H](NCc4ccccc4)C3)c2C)cc1	u	79.4µM	50.1µM	u
O=C(NCC1CCCCC1)C1CN(c2ccnc3ccnn23)C1	n	25.1µM	x	x
C=CCNC(=O)c1cnn2cc(C)ccc12	n	n	u	n
COC(=O)c1ccc2nc(C[C@@H]3C[C@@H](C(C)C)[C@H](CN(C)C)C=C3C)[nH]c2c1	71µM	u	n	n
c1ccc(-c2ccc3ncc(Nc4ncccn4)n3n2)cc1	u	u	n	n
CN1CCN(Cc2ccc(-c3cnc4c(OCc5ccccc5)nccn34)cc2)CC1	u	u	31.6µM	u
Oc1cccc(-c2cc(C3=CCOCC3)c3cncn3c2)c1	100µM	u	n	n
O=C(NC1CCN(c2ccnc3ccnn23)CC1)c1ccc(Cl)cc1	u	44.7µM	x	x
SMILES	NIH3T3 tox	HEK293 tox	FLuc inh	hNpr1 antagonist
Cc1cccc(-c2noc([C@@H]3C[C@@H](O)CN3Cc3cccc(C#N)c3)n2)c1	u	u	u	n
COc1ccc(-c2ccccc2NC(=O)C2CCCN(Cc3ccccc3O)C2)cc1 (centres undefined)	u	25µM	n	n
CCn1ncc(CN2CC[C@H]3C(=O)NCCCCCCN(Cc4ccncc4)[C@@H]3C2)c1C	n	n	n	n
COCCn1c(=O)c(C(=O)NC(C)c2ccc(F)cc2)nc2cccnc21 (centres undefined)	n	n	x	x
COc1ccc(NC(=O)C2(C)CCc3cnc(Nc4ccccc4)nc32)cn1 (centres undefined)	u	100µM	n	n
O=[S+]([O-])(NC1CCCN(c2ccnc3ccnn23)C1)c1ccccc1 (centres undefined)	u	n	x	x
O=C(CNC(=O)c1cccc(-c2ccsc2)c1)NCc1ccccc1F	n	n	x	x
CC1(C(=O)NC2CCOCC2)CN(Cc2ccccc2)Cc2ccc(Nc3ccccc3)nc21 (centres undefined)	32µM	u	n	n
CN(Cc1cccc(N2CCN(S(=O)(=O)c3ccccc3C(F)(F)F)CC2)c1F)S(C)(=O)=O	u	35µM	x	x
Cc1ccc(C2c3cc(OCc4nc(C(=O)NCC5CC5)co4)ccc3CCN2C(=O)C2CC2)cc1 (centres undefined)	28µM	35µM	n	n
O=C(c1ccccc1)N1CCC2(CC1)CCN(CCc1ccccc1)c1ccccc1O2	u	40µM	n	n
COc1cccc(CNC(=O)C2CN(C(C)C)C(=O)N2)c1 (centres undefined)	n	n	x	x
CC(C)(C)CN1CCOC[C@H]1c1ncc(-c2ccc(F)cc2)[nH]1	u	u	n	n
COc1ccc(-c2cccc(C(=O)N3CCN(C(=O)C4CC4)CC3)c2)nn1	n	n	x	x
Cc1ccc(NC(=O)CC2CCCN(c3cnn(CC4CC4)c(=O)c3)C2)c(C)c1 (centres undefined)	n	n	n	n
O=C(NC1CCCCCC1)c1ccc2oc(-c3ccnc(Cl)c3)nc2c1	n	u	x	x
CCCNC(=O)Cc1csc2nc(C)c(-c3cc(C)n(-c4ccc(C(C)C)cc4)n3)c(=O)n12	n	n	n	n
COc1cccc(CNC[C@H]2O[C@H](Cc3cc(-c4ccccc4)on3)CC[C@@H]2O)c1	u	112µM	n	n
C=CCN(C)C(=O)C[C@@H]1c2nc(NC(=O)c3cccs3)sc2C[C@@H]2[C@](C)(CO)[C@H](O)CC[C@]21C	n	u	n	n
Cc1nc2n(c1C(=O)NCCc1ccccc1)CCC(Nc1ccc(F)cc1)C2 (centres undefined)	u	u	n	n
CCc1ccc(Cn2nc(C3CC3)nc2-c2cnn(C)c2)cc1	u	u	u	n
O=C(NCC(F)(F)F)c1nc2sccn2c1-c1cccc(C(F)(F)F)c1	u	n	x	x
CN1C[C@@H](NC(=O)Nc2ccc(F)cc2F)C[C@H]1c1nc(-c2ccncc2)no1	u	u	u	n
CN(Cc1ccccc1)Cc1cn([C@H]2CO[C@H]3[C@@H]2OC[C@@H]3NCc2ccco2)nn1	n	n	n	n
COc1ccc(C)cc1NC(=O)N1CCC(OC2CCN(Cc3ccccc3)CC2)CC1	n	n	n	n
O=C(NCc1ccc(F)cc1)c1ccc2nnc(-c3cccc(C(F)(F)F)c3)n2c1	u	39.8µM	x	x
CN(Cc1ccc(F)cc1)c1ccc2ncc(Nc3ccc4c(c3)OCCO4)n2n1	u	40µM	n	n
O=C1CCN(S(=O)(=O)c2ccccc2)CCCC(C(=O)NCCCN2CCOCC2)CCN1 (centres undefined)	n	n	n	n
O=C(CCc1ccccc1)NCC(=O)N1CCCCCCNC(=O)CC1c1ccccc1 (centres undefined)	n	n	n	n
